Values without a mark were called inactive. Entries that show only a call come without a potency. Active and inactive are the calls of the source. Calls come from the whole dose curve; as a rule, active = well fitted cell-killing curve with a large enough effect in the repeat runs; inconclusive = weak or mixed curves, or effect the other way; inactive = flat fitted curve, though single readings scatter. Starred links: 1 amine or outer side, 2 acyl side, 3 side chain; linkers in the order of their positions; H or OH if unused. Positions of bridges follow the written chain, without caps; N, C: chain ends. Non-standard residues stand in square brackets, D forms with d. Residues, ends and D or L forms follow the SMILES beside them. Chains are numbered I, II in the order given. Actinocin(9to1) = Cc1c2oc3c(C)ccc(C(=O)[*:1])c3nc-2c(C(=O)[*:2])c(N)c1=O; NMeV = CN[C@H](C(=O)O)C(C)C; Sar = CNCC(=O)O
Assay: qHTS assay to identify small molecule HDAC inhibitors - cell viability counter screen (AID 1259365); note: nearly all actives have a fitted effect of over 50% in size
Details: HCT-116 viability, CellTiter-Glo ATP luminescence, 2 h; series mostly up to 92.4 µM; activity change, negative = cytotoxicity: at the top concentration
Text: U.S. Tox21 Program National Center for Advancing Translational Sciences [NCATS] NIH Chemical Genomics Center [NCGC] U.S. Environmental Protection Agency [EPA] National Institutes of Environmental Health Sciences [NIEHS] National Toxicology Program [NTP] U.S. Food and Drug Administration [FDA] Tox21 Assay Overview: Histone deacetylases (HDACs) are a group of epigenetic enzymes that regulate gene expression by histone deacetylation. HDACs are capable of introducing epigenetic modifications and such aberrations contribute to the onset and progression of several human diseases, thus making HDACs a popular therapeutic target. For identifying endogenous class I/II HDAC inhibitors a homogenous, luminogenic HDAC I/II cell based assay was used to measure the relative activity of class I and II HDACs from cells. Wild type HCT-116 cells were used to screen Tox21 compound libraries for identifying class I/II HDAC inhibitors.
Tox21 Assay Protocol Summary: HCT-116 cells were dispensed at 1,500 per well in 5uL of culture medium into white solid bottom 1536-well plates (Greiner Bio-One, Monroe, NC) using a Multidrop Combi (Thermo Scientific, Waltham, MA) dispenser. The assay plates were incubated at 37 C and 5% CO2 for an overnight, and then 23nL of compounds dissolved in DMSO and positive control were transferred using a Pintool station (Wako, San Diego, CA). The assay plates were incubated at 37C and 5% CO2 for 2hr. After compound treatment, 4uL of CellTiter-Glo reagent (Promega Corporation, Madison, WI) was added to each well of the assay plates using Flying Reagent Dispenser (FRD, Aurora Discovery, San Diego, CA) and incubated the assay plates at room temperature for 30min. The luminescence signal was quantified using a ViewLux plate reader (Perkin Elmer, Shelton, CT).
Potency is the fitted concentration of half-maximal effect.

| SMILES | activity change, negative = cytotoxicity | Potency |
| --- | --- | --- |
| CC(=O)CC(=O)Nc1ccc2[nH]c(=O)[nH]c2c1 | 1.66% | – |
| C/C=C/c1ccc(OCC)c(O)c1 | – | inactive |
| Clc1ccc2c(c1)C(N1CCNCC1)=Nc1ccccc1O2 | – | inactive |
| CCCOC(=O)c1cc(O)c(O)c(O)c1 | – | inactive |
| CCC[C@H](N[C@@H](C)C(=O)N1[C@H](C(=O)O)C[C@@H]2CCCC[C@@H]21)C(=O)OCC | – | inactive |
| CO[Si](OC)(OC)c1ccccc1 | 1.05% | – |
| Cc1c(O)cccc1C(=O)N[C@@H](CSc1ccccc1)[C@H](O)CN1C[C@H]2CCCC[C@H]2C[C@H]1C(=O)NC(C)(C)C | – | inactive |
| CC[C@H]1CN2CCc3cc(OC)c(OC)cc3[C@@H]2C[C@@H]1C[C@H]1NCCc2cc(OC)c(OC)cc21 | – | inactive |
| O=c1n(CC2CO2)c(=O)n(CC2CO2)c(=O)n1CC1CO1 (stereo not given) | – | inactive |
| CCCN[C@H]1CCc2nc(N)sc2C1 | – | inactive |
| c1cnc2cc3c(cc2n1)C1CNCC3C1 | -0.508% [at 42.5 µM] | – |
| c1ccc2c(c1)CCCC2C1=NCCN1 (stereo not given) | -2.51% [at 42.5 µM] | – |
| OCCOCCN1CCN(C(c2ccccc2)c2ccc(Cl)cc2)CC1 (stereo not given) | – | inactive |
| Nc1cc(Cl)c(-c2cc(Cl)c(N)cc2Cl)cc1Cl | – | inactive |
| CCCCCCC(O)CCCCCCCCCCC(=O)O (stereo not given) | – | inactive |
| CC(C)(C)c1cc(C(C)(C)C)c(O)c(C(C)(C)C)c1 | – | inactive |
| CC[C@@H](N)CO | 0.434% | – |
| NCCCCCC(=O)O | 0.116% [at 42.5 µM] | – |
| CC(C(O)c1ccc(O)cc1)N1CCC(Cc2ccccc2)CC1 (stereo not given) | 1.37% [at 42.5 µM] | – |
| [Cl][In]([Cl])[Cl] | – | inactive |

| SMILES | activity change, negative = cytotoxicity | Potency |
| --- | --- | --- |
| CCn1cc(C(=O)O)c(=O)c2cc(F)c(N3CCNC(C)C3)c(F)c21 (stereo not given) | -2.29% [at 42.5 µM] | – |
| O=S(=O)(O)c1ccc2nc(-c3ccccc3)[nH]c2c1 | – | 23.2 µM (active) |
| OCC(CO)N[C@H]1C[C@](O)(CO)[C@@H](O)[C@H](O)[C@H]1O | 0.883% [at 42.5 µM] | – |
| Cc1c2oc3c(C)ccc(C(=O)N[C@@H]4C(=O)N[C@H](C(C)C)C(=O)N5CCC[C@H]5C(=O)N(C)CC(=O)N(C)[C@@H](C(C)C)C(=O)O[C@@H]4C)c3nc-2c(C(=O)N[C@@H]2C(=O)N[C@H](C(C)C)C(=O)N3CCC[C@H]3C(=O)N(C)CC(=O)N(C)[C@@H](C(C)C)C(=O)O[C@@H]2C)c(N)c1=O (I: T[dV]P[Sar][NMeV] / II: T[dV]P[Sar][NMeV]; ester I:1-I:C, II:1-II:C; linker I:N-II:N via Actinocin(9to1)) | – | inactive |
| O=Cc1ccc(Cl)cc1 | 3.83% | – |
| C1COC(NC(C2CC2)C2CC2)=N1 | -0.361% [at 42.5 µM] | – |
| Nc1nc(=S)c2[nH]cnc2[nH]1 | – | inactive |
| NC12CC3CC(CC(C3)C1)C2 | -0.32% [at 42.5 µM] | – |
| O=C(O)c1cn(-c2ccc(F)cc2)c2cc(N3CCNCC3)c(F)cc2c1=O | – | inactive |
| CCCCCC(=O)O[C@]1(C(C)=O)CC[C@H]2[C@@H]3CCC4=CC(=O)CC[C@]4(C)[C@H]3CC[C@@]21C | – | inactive |
| O=C(OCc1ccccc1)c1ccc(O)cc1 | – | inactive |
| O=C(O)CP(=O)(O)O | 5.25% [at 42.5 µM] | – |
| CCCCN(CCO)CCCC | -8.07% | – |
| Oc1c(Cl)cc(Cl)c(Cl)c1Cc1c(O)c(Cl)cc(Cl)c1Cl | – | inactive |
| CCCCCCCCCCCCCCCCCl | -13.9% [at 19 µM] | – |
| C#CC(C)(CC)OC(=O)c1ccccc1C(=O)O (stereo not given) | 0.349% [at 42.5 µM] | – |
| O=C(O[C@@H]1Cc2c(O)cc(O)cc2O[C@@H]1c1cc(O)c(O)c(O)c1)c1cc(O)c(O)c(O)c1 | – | inactive |
| NC(Cc1ccc(Cl)cc1)C(=O)O (stereo not given) | 1.43% [at 0.349 µM] | – |
| COc1ccc(COC(C)=O)cc1 | – | inactive |
| Nc1cc(S(=O)(=O)O)cc2cc(S(=O)(=O)O)cc(O)c12 | – | inactive |
